Here are results for 66 molecules from ChEMBL document CHEMBL4513216, “Probing the Open Global Health Chemical Diversity Library for Multistage-Active Starting Points for Next-Generation Antimalarials” (ACS Infect Dis, 2020).

About 8,600 (12%) of roughly 69,000 compounds showed an effect of 50% or more. This excerpt belongs to a sample that is enriched for strong results.

For this assay, the system named is Plasmodium berghei. The assay is described as follows: Screen against P. berghei liver stage (PbLuc), transformed with Luciferase, at 10uM. The assay is classed as functional, HepG2. The following applies: tested at 10 uM.
`CN1C[C@H]2CC[C@@H](CC1=O)N2C(=O)c1ccc(-c2ccccc2)[nH]c1=O`: the INHIBITION was -45%. On to `Cc1cc(C)n(-c2cncc(NCCNS(C)(=O)=O)n2)n1`, for which the INHIBITION is given as 29%. To `Cc1nonc1C(=O)N1CCCC(c2ncncc2-c2ccncc2)C1` (stereo unspecified) belongs 42.1%.

In the case of `CC(C)Sc1ncccc1C(=O)NCc1ccoc1`, the INHIBITION was 42.9%. `COc1ccc2c(c1)CCCN(C(C)C(=O)NC(N)=O)C2` (stereo unspecified): the INHIBITION is listed as 1.79%. To `COc1ccccc1-c1cc(C(=O)Nc2nc[nH]n2)[nH]n1` belongs -36%. To `COCC(=O)N1CCc2ccc(=O)n(CC3CC3)c2CC1` belongs -13.2%; to `C[C@@H]1CN(Cc2cc(C(F)(F)F)ccc2F)CC[C@@]1(O)C1CC1`, -45%. To `Cn1cncc1-c1nnc([C@H]2CCN(Cc3ccc(CO)o3)C2)o1` belongs -18.2%; to `Cn1cc(C(=O)Nc2ccc(CC(=O)NCC(F)(F)F)cc2)nn1`, 50.5%; to `CCOCC1CN(C(=O)C2=CCCC2)Cc2cnn(CC)c21` (stereo unspecified), 42.6%.

`CC(=O)Nc1nc(CN(C)C2CCCN(c3cccnn3)C2)cs1` (stereo unspecified): the INHIBITION is listed as 31.2%.

For `CN(Cc1ccc2c(c1)OCO2)C(=O)C1CC(c2cccc(F)c2)=NO1` (stereo unspecified), the INHIBITION was -14.3%. With `CC(C)=CCN1CCN(Cc2cc(C)c(O)c(C)c2)CC1CCO` (stereo unspecified) the figure was 51.3%. As to `CCc1cnc(N)nc1NCCc1ccc(OC)cc1OC`, the INHIBITION was found to be 58.05%. To `O=C(c1cccs1)N1CCC(O)(CN2CCc3ccccc3C2)C1` (stereo unspecified) belongs 37.5%; to `O=C(c1cc2c(s1)CCC2)N1CCCC1Cn1cccn1` (stereo unspecified), -18.8%. To `Cn1c(CN2CCCC2)nnc1C1CCCN(C(=O)N2CCOCC2)C1` (stereo unspecified) belongs 5.78%; to `Cc1noc(C)c1CN1C[C@@H]2CCCO[C@@H]2[C@H](Nc2ccccn2)C1`, 16.4%. To `O=C1[C@@H]2CN(c3ncnc4[nH]ccc34)C[C@]2(C(=O)O)CN1CC1CC1` belongs 36.6%; to `COC[C@@]12CCC[C@@H]1CN(C(=O)CN(C)C)C2`, 56.4%; to `CCN(C(=O)Nc1nncs1)C(C)c1cccc(OC)c1` (stereo unspecified), -5.22%.

Consider `CCc1cc(NCc2cccnc2N2CCCCC2)n2ncnc2n1`, for which the INHIBITION was 36.2%. With `CC(C)N[C@@H]1CO[C@H](CNC(=O)Nc2ccccc2)[C@H]1O`, the INHIBITION stood at 50.2%. As for `O=C(c1cscn1)N1CCC2(CCCN(CCOc3ccccc3)C2)C1` (stereo unspecified), the INHIBITION is reported as -31.9%. To `O=C(NCCn1ccnc1)NCC(c1ccco1)N1CCCC1` (stereo unspecified) belongs -14%. To `CCc1cccc(OC2CN(C(=O)[C@@H](N)[C@@H](C)O)C2)c1` belongs 62.4%.

Turning to `CCN(C)C[C@@H]1CN(S(=O)(=O)c2cccc(C#N)c2)C[C@@H]1CO`, the INHIBITION is recorded as 36.2%. To `Cc1ccc(OCC(=O)NS(=O)(=O)c2c(C)noc2C)cc1C` belongs 6.14%; to `CCC(C)C(=O)Nc1ccc2oc(=O)n(CCN(C)C)c2c1` (stereo unspecified), 56%; to `O=C(c1ccccc1)N1CC[C@H]2C[C@@H](c3nnc(C4CC4)o3)O[C@@H]2C1`, 38.5%.

For the molecule `Cc1cc2n(n1)CC(CNC1CCN(Cc3ccccn3)CC1)CN2` (stereo unspecified), the INHIBITION was 50.2%. Turning to `CN(CCc1ccncc1)C1CCCN(Cc2noc(C3CC3)n2)C1` (stereo unspecified), the INHIBITION stood at 14.8%.

As to `Cc1c[nH]c(CN2CCCCC2CCc2cccc(O)c2)c(C)c1=O` (stereo unspecified), the INHIBITION was 39.9%. To `CC1(c2ccccc2)CCCN(Cc2cncn2C2CCCC2)C1` (stereo unspecified) belongs 89.6%; to `CCCn1nnnc1COC(=O)C1COc2ccccc2O1` (stereo unspecified), 49%. With `NC(=O)N1CCC2(CC1)CN(Cc1cccnc1)C(=O)CO2` the figure was 2.4%; with `Cc1cc(C(=O)Nc2ccc3oc(=O)n(CCN(C)C)c3c2)c(C)o1`, 69.7%. To `CO[C@@H]1CC[C@H]2[C@H]1OCCN2C(=O)COc1ccc(C)cc1` belongs 47.5%; to `Cc1nc(C)n(CCNC(=O)C(C)n2ccnc2C(C)C)n1` (stereo unspecified), -23.7%; to `O=S(=O)(Cc1ccccc1)NCc1nnc2n1CCC2`, -12.4%. For `Clc1cccc(Cl)c1CN(CCCN1CCOCC1)Cc1cccnc1`, the INHIBITION is on record as 19.3%.

As for `CCCNC(=O)c1cc(Br)c2c(c1)OCCO2`, the INHIBITION is recorded as 31.2%. `Cc1cc(C)n(Cc2ccc(-c3noc(C(=O)NC[C@@H](C)O)n3)cc2)n1`: the INHIBITION is -4.28%. As for `CN(Cc1ccco1)[C@@H]1CN(Cc2cccs2)C[C@@H]2CCCO[C@@H]21`, the INHIBITION is on record as 31.4%. To `COCCCNC(=O)c1nnsc1-c1ccccc1` belongs -6.42%; to `Cc1nsc(C(=O)NCCCc2ccccc2)n1`, 58.1%; to `O=C(NCC1COC2(CCOCC2)O1)c1csc(-c2cccc(Cl)c2)n1` (stereo unspecified), 15.5%. To `Cn1cc(C(=O)N[C@@H]2CN(Cc3ccc(F)cc3)[C@@H]3CCCO[C@@H]32)cn1` belongs -17.1%. To `O=C(COCC(=O)N(c1ccccc1)c1ccccc1)N1CCOCC1` belongs 13.3%; to `c1ccc2oc(N3CCCC3Cn3cncn3)nc2c1` (stereo unspecified), -41.1%; to `OCc1ccccc1CNCC1CNc2ccnn2C1` (stereo unspecified), -17%. For `CC(C)CNC(=O)N1C[C@@H]2C[C@H](C(=O)NCc3ccccc3)[C@H](C1)O2`, the INHIBITION was -7.2%. With `Cc1noc(C)c1CN1CCOC2(CCCN(c3ccccn3)C2)C1` (stereo unspecified) the figure was 20.9%; with `O=C(c1csc(-c2ccco2)n1)N1CCOc2ncccc21`, -178%.

For the molecule `CCN(C)CC1CCN(C(=O)Nc2ccc(-c3csnn3)cc2)C1` (stereo unspecified), the INHIBITION amounted to -32.3%. With `Cc1ccnc(C2(C)CCCN2S(=O)(=O)c2ccccc2)n1` (stereo unspecified) the figure was 45.55%; with `c1cnn(C2CN(c3ncnc4[nH]ccc34)C2)c1`, -4.73%.

As for `Cn1cc(CN2C[C@H](N3CCOCC3)[C@@H]3OCCC[C@@H]32)cn1`, the INHIBITION turned out to be 54.1%. Regarding `Cn1ncc2c1NC(=O)CC2c1cc(Cl)ccc1F` (stereo unspecified), the INHIBITION is 8.49%.

Regarding `Cc1cccc(-c2nnc(C(C)NCCn3cc(C)cn3)o2)c1` (stereo unspecified), the INHIBITION is recorded as 17.9%. With `O=C1CN(C(=O)C2CN(c3ccc(F)cc3)CCO2)CCN1` (stereo unspecified) the figure was -19.925%. With `CC(C)(CN1CCC(Cc2cccc(C(=O)O)c2)C1)N1CCOCC1` (stereo unspecified) the figure was 1.71%. With `CCN(Cc1ccoc1)C(=O)NC1CCN(CC2CC2)C1` (stereo unspecified) the figure was 19.3%; with `O=C(CN1CC(c2nc(-c3cccs3)no2)C1)NCC1CCCO1` (stereo unspecified), 32.1%; with `CCNc1ncc(C(=O)NCCc2ccc(C)c(C)c2)cn1`, -4.21%.
